Hits are enriched below; roughly 7.3% of the tested compounds scored in any of these assays.
Rab9 promoter act: qHTS Assay for Rab9 Promoter Activators; Huh7 Rab9 promoter-luciferase reporter, luminescence, 24 h; Potency, µM (doses to about 9.22 µM), for the others: at the highest dose activation, negative = inhibition, usual class: activators; actives 2.8% (n = 320,000); also: % of control where 0% means no effect; nearly all actives have a fitted effect of over 60% in size
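Rab9 promoter-driven luciferase in stably transfected Huh7 cells; 1500 cells/well rested 2 h, exposed to compound in DMSO for 24 h at 37 °C, 5% CO2. Luminescence read 10 min after adding luciferase reagent at ambient temperature.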
KinaseGlo FLuc: Counterscreen for Luciferase (Kinase-Glo TM) Inhibition; Kinase-Glo luciferase, ATP luminescence, 8 min; actives 0.28% (n = 200,000); Potency, µM (series often up to 38.3 µM), for the others: at the top dose activity change, negative = inhibition, hits mostly inhibitors; Luciferin 4-monooxygenase (Photuris pensylvanica), Q27757; also: % is scaled to controls: 0 for no effect and ±100 for the full control effect; nearly all actives have a fitted effect of over 60% in size
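Luminescence was the read-out, taken after 8-minute incubation at ambient temperature. Luciferase turned over luciferin with 10 uM ATP in imidazole pH 7.2 buffer containing KCl, MgCl2, Tween 20 and BSA.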
ELG1 genotoxic: qHTS screen for small molecules that induce genotoxicity in human embryonic kidney (HEK293T) cells expressing luciferase-tagged ELG1 | Potency, µM (top dose mostly 46 µM), for inactives: at the highest dose activity change, positive = activation, hits mostly activators | actives 1.3% (n = 330,000) | AID 504466, 2011 | HEK293T ELG1-luciferase reporter, luminescence, 16 h; also: % of control where 0% means no effect; nearly all actives have a fitted effect of over 60% in size
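HEK293T cells expressing luciferase-tagged ELG1 were treated with compound or DMSO for 16 hr at 37°C. Luciferase activity was then read after 30 min with ONE-Glo at room temperature; rising signal flags genetic stress.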
SMN2 splice up: qHTS Assay for Enhancers of SMN2 Splice Variant Expression; Potency, µM (highest dose often 46.1 µM), inactives show at the top dose activity change, positive = activation, most hits filed as activators; HEK293 SMN2-luciferase splicing reporter, luminescence, 30-36 h; actives 2.8% (n = 210,000); also: % of control where 0% means no effect; nearly all actives have a fitted effect of over 55% in size
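HEK293 cells carry an SMN2 minigene-luciferase reporter in which exon 7 inclusion puts luciferase in frame. Cells were seeded at 2000 cells/well, attached for 10-12 hours, then exposed to compounds for 30-36 hours at 37C before ONE-Glo luminescence.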
FLuc counter: qHTS profiling assay for firefly luciferase inhibitor/activator using purifed enzyme and Km concentrations of substrates (counterscreen for miR-21 project); Potency, µM (doses to about 57.5 µM), for the others: at the highest dose activity change, negative = inhibition, hits mostly inhibitors; actives 6.9% (n = 360,000); Luciferin 4-monooxygenase (Photinus pyralis), P08659; purified FLuc, Km substrates, luminescence inhibition;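 also: plate controls were vehicle for no effect and reference inhibitor for full effect; nearly all actives have a fitted effect of over 55% in size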
Target sequence (P08659 whole entry, looked up): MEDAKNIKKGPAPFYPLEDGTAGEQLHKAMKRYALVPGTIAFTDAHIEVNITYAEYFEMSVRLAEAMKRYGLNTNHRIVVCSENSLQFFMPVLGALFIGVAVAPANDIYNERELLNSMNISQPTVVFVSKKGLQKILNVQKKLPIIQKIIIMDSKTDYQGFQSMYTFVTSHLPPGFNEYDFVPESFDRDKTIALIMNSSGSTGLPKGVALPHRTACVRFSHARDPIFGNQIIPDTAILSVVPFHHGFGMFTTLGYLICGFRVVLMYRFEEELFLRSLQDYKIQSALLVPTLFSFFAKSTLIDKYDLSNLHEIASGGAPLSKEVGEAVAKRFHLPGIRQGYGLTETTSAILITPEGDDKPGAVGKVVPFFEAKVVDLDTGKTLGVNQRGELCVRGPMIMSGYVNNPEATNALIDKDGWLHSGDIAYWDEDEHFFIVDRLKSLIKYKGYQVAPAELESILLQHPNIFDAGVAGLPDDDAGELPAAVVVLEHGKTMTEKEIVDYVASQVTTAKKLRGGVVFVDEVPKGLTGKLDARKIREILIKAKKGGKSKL
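Purified P. pyralis luciferase (10nM final) with 10uM D-luciferin and 10uM ATP (Km levels) in 50mM Tris acetate pH 7.5, 10mM Mg acetate, 0.01% Tween-20, 0.05% BSA; qHTS 6-point titration, ~60 µM downward; luminescence read.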
NPC1 prom act: qHTS Assay for NPC1 Promoter Activators. Huh7 NPC1 promoter luciferase reporter, 24 h. Potency, µM (doses to about 9.22 µM), inactives show at the highest dose activation, actives largely listed as activators. actives 2.4% (n = 320,000); also: % of control where 0% means no effect; nearly all actives have a fitted effect of over 60% in size
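Huh7 reporter cells (NPC1 promoter driving luciferase) are dosed with compound for 24 h at 37 °C, 5% CO2; luciferase detection reagent is then added and luminescence measured after 10 min at ambient temperature.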
Starred values were filed as active, the others as inactive; ? = inconclusive; · = no result shown; [ ] = another dose, or the depositor's remark. Calls follow the shape of the dose curve; as a rule, active = well fitted curve in the direction sought with a large enough effect; inconclusive = small, poorly fitted or top-dose-only effect, or another doubt; inactive = no such curve, though single readings can be large; an effect the other way counts as inactive or inconclusive. Potency is read from the fitted curve at half-maximal effect.

SMILES	Rab9 promoter act	KinaseGlo FLuc	ELG1 genotoxic	SMN2 splice up	FLuc counter	NPC1 prom act
Cc1cc(Nc2nc3ccccc3[nH]c2=O)n(-c2ccccc2)n1	1%	0%	21µM*	13µM*	2%	0%
CC(Sc1nnc2ccccn12)C(=O)Nc1ccc2c(c1)OCCO2 (stereo not drawn)	19%	·	?	·	-19%	14%
COc1ccccc1C(=O)COC(=O)COc1cccc2c1OC(C)(C)C2	2.5µM*	·	9.2µM*	·	4.8µM*	2µM*
O=C(O)c1ccc(N/N=C/C(Br)=C/c2ccccc2)cc1	0.32µM*	·	?	·	0.48µM*	0.35µM*
CCCCc1nc2cc(C(=O)N3CCCCC3C(=O)OC)ccc2o1 (stereo not drawn)	2.8µM*	·	?	·	15µM*	?
O=C(CSc1nnc(NC(=O)c2ccc(F)cc2F)s1)NC1CCCC1	?	·	?	·	4.3µM*	?
CCCCOP(=O)(c1ccc(N(C)C)cc1)C(Nc1ccccc1)c1ccccc1 (stereo not drawn)	-4%	2%	-12%	-25%	-2%	-5%
CN=C1S/C(=C\c2ccc(OCC(=O)OC)c(OC)c2)C(=O)N1C	-6%	·	2%	·	17µM*	15%
O=C(Nn1c(O)c(C=C2N=c3ccccc3=N2)sc1=S)c1ccccc1	-4%	-4%	6%	0%	6µM*	0%
O=C(N/N=C/c1ccc(O)cc1)c1csc2ccccc12	1%	-7%	1%	4%	15µM*	19%
COc1ccccc1Nc1nnc(SCC(=O)N2CCCC2=O)s1	-7%	8%	17%	-26%	9.5µM*	2%
CS(=O)(=O)N1CCc2cc(NC(=O)c3ccc(Cl)cc3Cl)ccc21	15%	2%	0%	9%	19µM*	5%
S=c1[nH]nc(COc2ccccc2)n1/N=C/c1ccco1	-6%	1%	0%	5%	0%	-7%
Cc1ccc(O)c(CNc2nccs2)c1	7%	·	3%	·	-4%	3%
O=C(Nc1cccc(Cl)c1)Nc1ccccc1C(=O)O	0.13µM*	·	?	·	0.85µM*	0.56µM*
O=C(O)c1cccnc1Nc1ccc(Cl)cc1	?	1%	0%	10µM*	17µM*	22%
Cc1ccc(OCC(=O)N(C)C2CCCCC2)c([N+](=O)[O-])n1	·	·	5%	·	·	·
O=C(O)Cc1ccc(N=Cc2c(O)ccc3ccccc23)cc1	-1%	-1%	-2%	16%	?	-3%
Cc1cc(NC(=O)CN2CC(C)OC(C)C2)n(-c2nc3ccccc3s2)n1 (stereo not drawn)	8%	0%	-5%	2%	0%	26%
COc1ccc2nc(C)cc(N/N=C/c3ccccc3)c2c1	-5%	·	4%	·	9.5µM*	-2%
CCc1nnc(SCC(=O)Nc2nccs2)n1CC	-3%	·	1%	·	0%	-3%
O=C(COC(=O)CNC(=O)c1ccco1)NCCN1C(=O)CSC1=O	11%	-1%	-1%	4%	2%	1%
Clc1cccc(N/N=C/c2ccncc2)c1	?	-4%	?	?	17µM*	26%
